# Many of the other results were omitted from the sample, so hits are more common in it than they were.
# KDM5B inh = blocks human KDM5B histone demethylase activity; actives 2.6% (n = 220,000); KDM5B demethylase, FDH-coupled NADH fluorescence (FDH is formaldehyde dehydrogenase); Potency, µM (top dose mostly 57.7 µM), usual class: inhibitors; AID 1347165; active = well fitted inhibition curve with a large enough effect; note: 0% is about no effect; nearly all actives have a fitted effect of over 70% in size
#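 Inhibition is measured as reduced NADH fluorescence generation from FDH coupling to formaldehyde release. Truncated KDM5BΔAP at 200 nM final acts on H3K4me3 peptide (12.5 µM in substrate mix) in pH 7.5 HEPES buffer with Tween-20, 30 min, room temperature.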
# * = called active by the depositor; i = inactive; [ ] = dose if it differs, or a comment. Potency is the fitted concentration of half-maximal effect.
SMILES,KDM5B inh
Cc1cc(=O)[nH]c(CCNc2nc(-c3ccncc3)nc3c2c(C)nn3C)n1,20µM*
COCCCNc1nc2ccccc2nc1C(C#N)C(=O)OC (stereo not given),i
O=C(Nc1ccccc1Cl)N1CCCC2(C1)Nc1cccnc1NC2=NC1CCCC1 (stereo not given),28µM*
CCCCCn1c(SCc2ccccc2Cl)nc2c1c(=O)[nH]c(=O)n2C,i
COCCNC(=O)c1cnc2c(c1)N(Cc1ccccc1)CCC2,35µM*
COc1cc(-c2onc(C)c2C(=O)NCC2CCCO2)cc(OC)c1OC (stereo not given),28µM*
CNc1nc2c(c(=O)[nH]c(=O)n2C)n1Cc1cccc(Br)c1,i
Cc1ccc(NC(=S)NCc2ccccc2Cl)cc1,i
O=C1Cc2cc(-c3csc(NC4CCCCC4)n3)cc3c2N1CCC3,i
CCC1CCCCN1C(=O)CN1C(=O)N(c2cc(Cl)ccc2C)S(=O)(=O)c2ccccc21 (stereo not given),i
CCC(=O)N1N=C(c2ccsc2)CC1c1ccc2nccnc2c1 (stereo not given),i
CC(=O)c1cccc(NC(=O)CSc2nnc3ccc(-c4ccc(F)cc4)nn23)c1,i
Cc1[nH]c(SCC(=O)NCC2(c3ccccc3)CC2)nc1Cc1ccccc1,i
O=C1Cc2c(-c3ccsc3)n[nH]c2CN1CC1CCOCC1,i
COCc1ccc2c(c1)c(OC(C)(C)C(=O)Nc1ccccn1)nn2Cc1cccc(OC)c1,i
CC(C)C(=O)N[C@H]1[C@H](O)[C@H](O)C[C@@H]1c1cccnc1,i
Fc1cccc(CN2CCCC3(CCN(c4cnccn4)C3)C2)c1F (stereo not given),28µM*
COc1cccc(CC(=O)NCc2nnc3ccc(-c4ccccc4)nn23)c1,i
O=C(Nc1ccc(Cl)cc1Cl)c1cc2cccnn2n1,i
COc1cccc([S+](=O)([O-])N2CCCC(c3nnc4n3C(C(=O)O)CC4)C2)c1 (stereo not given),i
Cc1cc2c(cc1C)CSC(c1cc(Cl)ccc1O)SC2,i
CC(C)c1ccc2oc(-c3ccc(NC(=O)c4ccc([N+](=O)[O-])o4)cc3)nc2c1,i
CC(C)Cn1ccc2c(NC(=O)C[C@H]3NC(=O)c4ccccc4NC3=O)cccc21,i
O=C(Cc1ccc(F)cc1)N1CCN(C(=O)c2nnn3c2COC(c2ccc(F)cc2)C3)CC1 (stereo not given),i
O=C(NCCCn1nccc1C1CC1)[C@H]1CNC[C@@H](C(=O)N2CCCC2)C1,i
SMILES,KDM5B inh
COC(=O)C1Cc2c([nH]c3ccccc23)C2(CCN(Cc3ccccc3)CC2)N1 (stereo not given),i
CCn1c(-n2nc(C)cc2C)nc2c1c(=O)n(Cc1ccc(F)cc1)c(=O)n2C,i
Cc1ccc(C)c(C(=O)NCCn2ccn3nc(-c4cc(C)ccc4C)cc3c2=O)c1,32µM*
COc1ccc(C(=O)/C(=C/c2ccc(C)o2)c2nc3ccccc3o2)cc1OC,i
O=C(NCc1ccccc1)c1ccc2ccccc2n1,i
COC(CNC(=O)C1CCN(c2ncnc3sc4c(c23)CCC4)CC1)OC,i
COc1ccc(N2CCCCS2(=O)=O)cc1S(=O)(=O)NCc1ccco1,i
Clc1ccc(CNc2ncncc2-c2nc(-c3ccccc3)no2)cc1,i
O=C1Cc2c(-c3cccc(N4CCOCC4)c3)n[nH]c2CN1CCOc1ccccc1,i
CCCCCN1CCN(c2nc3c(c(=O)[nH]c(=O)n3C)n2Cc2ccc(Br)cc2)CC1,i
Cc1ccc(-c2ccc3nnc(CNC(=O)c4cccc5[nH]ccc45)n3n2)cc1C,35µM*
COc1cccc(Nc2ncc3c(n2)C(C)(C(=O)N2CCCC2)CC3)c1 (stereo not given),i
O=C(O)c1ccc(/C=C/C(=O)c2cccc(N3CCOCC3)c2)cc1,i
Cc1ocnc1C(=O)NC1CC(c2nnc(Cn3cccn3)n2C)C1 (stereo not given),i
FC(F)(F)c1cccc(-n2nnnc2C2(NC3CCCCC3)CCCC2)c1,i
COc1ccc2c(c1)CCN=C2C[C@H]1CN(C(=O)C(=O)O)CC[C@H]1CC(=O)O,28µM*
COc1ccc(/C(=N\O)OC(=O)/C=C/c2ccco2)cc1,i
CCOC(=O)CCNCc1ccccc1,i
CCCCNC(=O)c1cc2c(=O)n3cccc(C)c3nc2s1,i
O=C(Cn1ccn2nc(-c3ccccc3)c(CO)c2c1=O)NCc1ccccc1Cl,20µM*
CC(C)c1ccc(CNC(=O)c2ccc(Cn3ccn4nc5c(c4c3=O)CCCC5)cc2)cc1,28µM*
O=C1C=Cc2ccc(Br)c3cccc1c23,i
O=Cc1c(-c2cc(Cl)ccc2Cl)[nH]c2ccccc12,i
CC(=O)N1CC2(CCCN2Cc2ccc(Cl)cc2)Cc2ccccc21 (stereo not given),i
Cn1c(=O)c2c(nc(Oc3ccccc3F)n2Cc2ccccc2F)n(C)c1=O,i
SMILES,KDM5B inh
CN(C)C(=O)c1ccc2cncn2c1,32µM*
CCC(C)NS(=O)(=O)c1cccc2cc(C)cnc12 (stereo not given),i
Cc1noc(-c2cccc(OC3CN(C(=O)c4cccc5[nH]ccc45)C3)c2)n1,28µM*
c1ccc(CCN(Cc2ccccc2)Cc2ccc(OCc3ccccc3)cc2)cc1,i
Cc1ccc(CCNC(=O)CS(=O)(=O)Cc2nc(-c3ccc(C)cc3)oc2C)cc1,i
O=C(O)Cc1cccc2cccnc12,i
C#CCNC(=O)c1nc(-c2c(C)cccc2C)c2ccccn12,40µM*
N#Cc1ccc([S+](=O)([O-])N2CCC3(CC2)OCCN(CC2CCOCC2)C3=O)cc1,32µM*
O=C(c1ccc(Br)cc1)N1CCc2[nH]nc(C(=O)N3CCOCC3)c2C1,i
COc1cc(CN2CCC[C@H]2c2nc(-c3ccc(-c4ccncc4)nc3)no2)cc(OC)c1OC,i
CCCCN1CCN(C(=O)c2cc(-c3ccncc3)nc3ccccc23)CC1,i
O=C(Cc1cccc(F)c1)N1CCC(Cc2noc(C3CCOCC3)n2)C1 (stereo not given),i
CC(=O)Nc1ccc(/C(C)=N/NC(N)=S)cc1,i
CC(C)(C)C(=O)COC(=O)c1c(Cl)cccc1Cl,i
Cc1ccc(NC(=S)NNC(=O)Nc2ccc(Cl)cc2)cc1,i
CCOC(=O)CCCNC(=O)CCl,i
N#Cc1ccccc1N1CCN(C(=O)CCc2nc3ccccc3[nH]2)CC1=O,i
O=C(O)CCc1cc2n(n1)CCCN(Cc1cn[nH]c1C(=O)O)C2,i
COc1cccc(-c2nc3cnccn3c2NCCC(=O)N2CCN(C)CC2)c1,28µM*
CN1CC(=O)N(c2ccccc2F)Cc2c(NCCc3ccccc3F)ncnc21,i
Cc1cc(C)c(CNC(=O)c2nc(-c3cccc(F)c3)cc3c2ccn3C(C)C)c(=O)[nH]1,i
Cc1ccc2c(c1)[C@H]1OCCC[C@H]1C(c1ccc(O)c(Br)c1)N2 (stereo not given in full),i
C=CCn1cc(CN2CCC(Oc3ccc4ccccc4c3)(C(=O)O)CC2)cn1,i
O=C(O)Cc1ccc(S(=O)(=O)Cc2ccccc2)cc1,i
Cn1cc(-c2cnc(Nc3ccncc3)c3c2CCO3)cn1,35µM*
O=C(NCCCN1CCOCC1)c1ccc(N2CCOCC2)c([N+](=O)[O-])c1,i
O=C(OC(C(=O)NC1CC1)c1ccccc1)c1n[nH]c(=O)c2ccccc12 (stereo not given),i
O=C(NCc1cccs1)c1cc(-c2cccnc2)nc2ccc(Br)cc12,i
CCCCn1nc(C(=O)N2CCN(c3ncccn3)CC2)c2ccccc2c1=O,i
